From PubChem BioAssay
PPC-1+TRAIL kill: compounds killing PPC-1 cancer cells with TRAIL present, primary screen, TRAIL potentiator project, ATPLite luminescence, uHTS. cell killing (% activity), % at 4 µM or 5 µM. PPC-1 cells + TRAIL, ATPLite viability luminescence. hit rate 0.41% among 220,000;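 active = cell killing above 50% in the first pass at 4 µM, then a duplicate retest at 5 µM averaging 50% or more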;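 note: plate controls were cells with TRAIL plus DMSO for no effect and medium-only wells lacking cells for full effect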
Peg3 promoter: Peg3 promoter-driven luciferase inhibitors, primary screen, cell-based, HeLa, luciferase luminescence. inhibition, % at 20 µM. HeLa PEG-Prom luciferase reporter, overnight. hit rate 1.7% among 360,000. AID 588405, 2011;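 active = inhibition of at least 50% at 20 µM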
CF NFkB block: inhibitors of PAF-induced NF-kB signaling, primary screen, cell-based, GFP fluorescence, uHTS; KKLEB NF-kB-GFP reporter, GFP fluorescence overnight; inhibition, % at 5 µM; AID 588850, 2011; hit rate 0.86% among 360,000;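 active = at least 50% inhibition at 5 µM, scaled per plate between neutral and stimulator controls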;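 note: PAF is a Pseudomonas aeruginosa culture filtrate used as stimulus; plate controls were PAF-stimulated DMSO wells for no effect and unstimulated DMSO wells for full effect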
TRAIL sens C8: viability loss with TRAIL in NB7+C8 cells, primary screen, TRAIL sensitizer project, cell-based, ATPlite luminescence. inhibition (viability loss, TRAIL sensitization), % at 10 µM. hit rate 1% among 360,000;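 active = compounds causing at least 50% loss of cell viability in the single-dose screen, relative to plate controls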
HIF-2a block: HIF-2a reporter inhibitors, primary screen, luminescence, 786-0 RCC cells. hit rate 0.72% among 360,000. 786-0 RCC cells HIF-2a reporter, luciferase luminescence, overnight. inhibition, % at 18.8 µM;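 active = inhibition of the luminescence signal of 40% or more relative to plate controls, in a single-dose primary screen at 18.75 µM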
KKLEB tox: cytotoxicity in KKLEB CF airway cells, primary screen, cytotoxicity control for CF NF-kB inhibitor project, cell-based, uHTS, fluorescence assay plates. activity change (cytotoxicity), % at 5 µM. AID 602141, 2011. hit rate 0.36% among 360,000. KKLEB CF airway cells viability, ATPlite luminescence, overnight; hits give low values; cells stimulated with P. aeruginosa culture filtrate;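 active = corrected activity change at or below -50% at 5 µM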
PPC-1 tox: cytotoxicity in PPC-1 cells, confirmation, cytotoxicity control for TRAIL apoptosis potentiator project, cell-based, ATP content luminescence. shares compounds with PPC-1+TRAIL kill. AID 1447, 2008. hit rate 50% among 1,200. cytotoxicity, % at 5 µM. PPC-1 viability, ATPlite luminescence, overnight;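 active = reconfirmed compounds whose average cytotoxicity reaches 50% or more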;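 note: 0% = DMSO-treated cells and 100% = wells holding medium but no cells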
* hit, by the source's call; / = no result shown. An excerpt weighted towards active compounds, which were near 3.1% of everything screened.

SMILES	PPC-1+TRAIL kill	Peg3 promoter	CF NFkB block	TRAIL sens C8	HIF-2a block	KKLEB tox	PPC-1 tox
Clc1ccccc1CSc1nc2ccncc2[nH]1	74.7*	-261.9	-14.8	76.2*	-206.2	-15.0	75.6*
Clc1ccc(-c2nc(-c3ccccn3)no2)cc1Cl	66.0*	5.2	-15.9	78.3*	-49.5	-25.3	63.7*
Cc1ccccc1Cn1ccc(NC(=O)CCSc2nc(-c3ccco3)cc(C(F)(F)F)n2)n1	-2.0	3.0	9.2	10.0	22.1	-6.6	1.3
COc1ccc(-n2nc3c(N4CCC(C(=O)NCc5ccco5)CC4)nnc(C)c3c2C)cc1	/	-14.6	21.5	-1.7	9.4	-5.9	/
Cn1c(NC(=O)c2ccco2)c(-c2ccccc2)c(=O)c2ccccc21	8.0	1.7	-4.0	-21.1	13.3	1.2	-11.9
O=C(O)/C=C/C(=O)Nc1ccccc1C(=O)OCC(=O)c1ccc2c(c1)OCCO2	78.3*	-84.9	0.7	52.8*	-80.3	-2.8	78.9*
CC(C)(C)NC(=S)N/N=C/c1c(Cl)cccc1Cl	-13.1	5.8	-3.8	-1.0	-6.8	-2.2	/
CC(=O)Nc1cccc(-c2ccnc3c2CC(C)(C(=O)NCCC(F)(F)F)O3)c1 (configuration not stated)	/	17.3	6.5	12.2	23.8	-6.0	/
CCOc1ccc(C(=O)N(Cc2ccccc2)c2cccc(C)c2)cc1OC	/	25.9	29.1	10.7	11.3	-6.5	/
Cc1cc(/C=N/NC(=O)c2cccs2)c(C)n1-c1ccccc1	68.7*	-120.0	-23.3	61.4*	-35.4	-26.5	67.8*
Cc1cc(C)cc(NC(=O)Nc2ccc3c(c2)N(C)C(=O)CS3)c1	4.0	24.6	23.8	23.8	-48.8	1.3	/
COc1ccc(S(=O)(=O)Nc2ccc(O)c3ccccc23)cc1	15.9	30.9	89.8*	19.1	38.0	-47.9	3.6
CCCn1nc(NC(=O)c2ccco2)c2cc3ccc(C)cc3nc21	-0.7	22.5	-7.1	-10.1	9.8	3.3	6.7
O=C(c1ccc2c3n(nc2c1)-c1ccccc1CO3)N1CCOCC1	45.4	-159.0	11.5	51.5*	-178.6	-12.9	49.1
CCCc1cc(=O)[nH]c(SCC(=O)N2CCCCCC2)n1	/	8.9	-1.0	1.2	6.7	8.5	/
Cn1c(=N)n(CC(=O)c2ccccc2)c2ccccc21	53.0*	-92.3	-19.8	80.6*	-63.2	-16.1	56.9*
COc1cc(C#N)c(NC(=S)N2CCN(C(=O)c3ccco3)CC2)cc1OC	/	5.1	-12.8	5.0	-1.5	3.5	/
CC(=O)N(c1ccc2oc(=O)sc2c1)S(=O)(=O)c1ccccc1	5.7	-15.1	-10.7	-7.9	-0.3	26.1	/
CC(C)(C)OC(=O)NCCCC[C@H](NC(=O)c1nc[nH]c1C(=O)NCc1ccccc1)C(=O)OC(C)(C)C	20.7	20.7	-17.0	16.5	16.1	17.5	/
Cc1ccc(C(=O)OCC(=O)c2ccc(S(=O)(=O)N3CCCCC3)cc2)o1	/	2.9	-9.8	-5.4	13.8	-9.8	/
Cc1ccc(NC(=S)Nc2cccc3cnccc23)cc1C	2.6	-121.7	36.3	30.1	-143.5	-18.9	-9.2
O=C(Nc1ccc(S(=O)(=O)Nc2nccs2)cc1)c1c(F)c(F)c(F)c(F)c1F	/	-1.4	-45.2	-11.1	6.7	-6.4	/
CC(=O)OCC(=O)[C@@]1(O)CC[C@H]2[C@@H]3CCC4=CC(=O)C=C[C@]4(C)[C@H]3C(=O)C[C@@]21C	/	-4.8	18.9	-4.1	-146.9	18.1	/
CCOc1ccc(C(=O)Nc2ccccc2C(=O)O)cc1	61.9*	-131.4	8.8	74.6*	-172.6	0.0	61.5*
COc1ccc(-c2nc(-c3cccs3)no2)cc1	45.5	10.6	-1.8	62.5*	28.5	-17.5	42.0
SMILES	PPC-1+TRAIL kill	Peg3 promoter	CF NFkB block	TRAIL sens C8	HIF-2a block	KKLEB tox	PPC-1 tox
CN(CC(=O)Nc1ccccc1Cl)C(=O)Cn1cc(C(F)(F)F)ccc1=O	/	5.8	12.6	-11.8	12.2	-2.4	/
CCN(CC)C(=O)CSc1ncnc2c(-c3cccs3)nsc12	4.5	-174.4	13.0	10.7	-149.7	-6.1	3.8
CC(C)CN(C(=O)c1cc(Cl)nc2ccccc12)C1CCS(=O)(=O)C1 (configuration not stated)	/	-5.8	-0.7	-0.2	-3.5	2.8	/
Cc1ccc(S(=O)(=O)c2nc(S(C)(=O)=O)sc2N2CCC(C)CC2)cc1	/	46.3	44.3	4.3	12.7	-13.2	/
FC(F)(F)c1nc(-c2ccncc2)ncc1-c1nnnn1-c1ccccc1	-6.2	17.1	7.5	-4.5	15.9	-16.8	/
O=C(Nc1ccc(Cl)c(Cl)c1)c1ccncc1	8.2	-142.4	-13.6	2.5	-194.0	4.2	11.5
O=C(C1CCCO1)N(c1cccc(Cl)c1)C1C=CS(=O)(=O)C1 (configuration not stated)	3.9	-5.8	16.2	-6.5	15.7	-9.7	12.1
COc1ccc(S(=O)(=O)Nc2ccccn2)c(C)c1C	-5.0	14.4	-4.3	-2.6	25.2	12.5	-1.7
O=C(c1ccc2c3n(nc2c1)-c1ccccc1CO3)N1CCCCC1	57.9*	-107.5	-15.7	70.3*	-135.8	-35.5	60.0*
Fc1ccccc1NC(=S)Nc1cccc2cnccc12	-16.4	-196.5	14.3	3.4	-157.1	2.8	-27.0
CCOc1cc(/C=N/Nc2cc(C)nc(-n3nc(C)cc3C)n2)ccc1O	57.5*	30.6	-10.2	14.5	7.4	-2.1	54.2*
Cc1cccc(OCCn2c(NC(=O)c3ccco3)nc3ccccc32)c1	7.2	-34.3	2.7	13.1	-77.1	-1.5	12.7
Cc1ccc(NC(=O)Nc2nnc(-c3ccccc3)o2)cc1	30.4	-147.3	-5.1	5.6	-150.7	-3.0	/
COc1cc(CCC(=O)N2CCN(S(=O)(=O)c3ccc(C)cc3)CC2)cc(OC)c1OC	/	-2.0	7.9	-8.5	3.1	9.6	/
N#Cc1ccc(CN2C(=O)NC3(CCCCCC3)C2=O)cc1	/	21.1	-7.0	20.8	0.3	12.0	/
Cc1ccc(-c2sc(C(=O)NN)c(C)c2C#N)cc1	73.1*	4.3	-2.7	34.4	-11.4	16.2	76.0*
CCOC(=O)N1CCN(CC(=O)Nc2nccs2)CC1	/	-6.5	6.1	-9.2	17.7	0.9	/
Cc1ccccc1-c1cc2nc(NCc3ccccc3F)n(C)c(=O)c2s1	/	10.4	17.8	-8.2	-6.2	9.7	/
Cc1ccc(C(=O)/C=C/Nc2ccccc2C(N)=O)cc1	93.0*	-17.5	-18.2	90.2*	-8.1	-55.8*	92.6*
